In PubChem BioAssay (Tox21) one finds Potency data, which are given here for six molecules.

Inconclusive results are not listed. Entries that show only a call come without a potency. Active and inactive are the calls of the source. Calls follow the shape of the dose curve; as a rule, active = well fitted cell-killing curve with a large enough effect in the repeat runs; inconclusive = weak or mixed curves, or effect the other way; inactive = flat fitted curve, though single readings scatter.

Assay [1] is described as follows: cAMP Responsive Elements (CRE) small molecule antagonists, cell-based qHTS assay: qHTS cell viability counter screen (AID 2060913). Also: nearly all actives have a fitted effect of over 40% in size. Summed up: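 CRE-bla HEK293T cells (2,000/well, 18 h) given compound plus NKH477 0.25 uM final for 3 h at 37C; viability counter-screen by CellTiter-Glo luminescence in same wells after 30 min.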
In general terms: qHTS replaces the single test concentration by a dilution series.

A short description of assay [2]: cAMP Responsive Elements (CRE) small molecule agonists, cell-based qHTS assay: qHTS cell viability counter screen (AID 2060914).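 Also: viability read after 3 h of compound exposure; nearly all actives have a fitted effect of over 50% in size.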 In short, it runs like this:
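Cells are seeded and incubated 18 h, treated with compounds in DMSO for 3 h, read for the bla reporter, then given CellTiter-Glo; luminescence is measured after 30 min at room temperature.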

Turning to `CCCCCCCCCCCCSC`, the Potency result in assay [1] and in assay [2] was “inactive” in each case.
Regarding `Nc1ccccc1S(=O)(=O)O`, the Potency result in assay [1] and in assay [2] was “inactive” in each case.
On to `CC(C)=CCOC(=O)c1ccccc1`, for which the Potency entry in assay [1] and in assay [2] was “inactive” throughout.
With `CCC(C)N(C)C(=O)c1cc2ccccc2c(-c2ccccc2Cl)n1` (configuration not stated), the Potency result in assay [1] and in assay [2] was “inactive” each time.
Consider `CC(=O)Nc1cccc(C)c1`, for which the Potency result in assay [1] and in assay [2] was “inactive” throughout.
Take `COC(=O)c1cc(S(N)(=O)=O)ccc1OC`: the Potency result in assay [1] and in assay [2] was “inactive” each time.
